PubChem BioAssay AID1021 (Emory University Molecular Libraries Screening Center, 2008)
About 2,100 (0.95%) of roughly 220,000 compounds were called active. The sample holds actives, similar compounds and a random draw of the others, so the mix is not that of the screen. Values without a mark were called inactive.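 The calls were made as follows: active = compounds that cut the binding signal by more than half at the single screening dose; inactive = the rest.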

Each molecule was assayed against Induced myeloid leukemia cell differentiation protein Mcl-1 (Homo sapiens) (UniProt Q07820) (assay: disruptors of Mcl-1 and Bid BH3 peptide – biochemical, TR-FRET, 1536-well, primary screen (AID 1021;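 also: His-tagged Mcl-1 with europium anti-His antibody binding Bid BH3 peptide; 0% = Mcl-1 plus peptide wells and 100% = peptide-only wells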)). Conditions: TR-FRET Mcl-1/Bid-Dy647 peptide binding, at 21.7 µM, stronger effect = higher value.
Induced myeloid leukemia cell differentiation protein Mcl-1 (Homo sapiens), sequence (Q07820 whole entry, looked up): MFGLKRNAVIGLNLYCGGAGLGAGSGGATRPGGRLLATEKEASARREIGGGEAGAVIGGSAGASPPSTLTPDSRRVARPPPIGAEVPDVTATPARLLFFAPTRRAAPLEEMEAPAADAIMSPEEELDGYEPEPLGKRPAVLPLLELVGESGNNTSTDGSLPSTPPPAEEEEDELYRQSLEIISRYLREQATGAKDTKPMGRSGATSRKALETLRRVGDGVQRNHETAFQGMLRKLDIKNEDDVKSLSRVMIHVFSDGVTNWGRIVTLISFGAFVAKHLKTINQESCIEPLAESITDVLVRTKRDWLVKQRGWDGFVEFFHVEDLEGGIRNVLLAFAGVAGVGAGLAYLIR

Row | Compound | inhibition
1 | c1ccc(CSc2nnc(-c3ccco3)c(-c3ccco3)n2)cc1 | 91.7% (active)
2 | CCOC(=O)N1CCN(Cc2nc(Cc3cccc(C(F)(F)F)c3)no2)CC1 | -53%
3 | Cc1c(/C=N\NC(=O)c2cc3ccccc3o2)c2ccccc2n1C | -24.8%
4 | O=S(=O)(Nc1n[nH]c(C(F)(F)F)n1)c1ccccc1 | -11.3%
5 | CCS(=O)(=O)c1ccc2c(c1)N(S(=O)(=O)c1ccccc1)CC(C(=O)O)O2 (stereo not drawn) | 52.3% (active)
6 | O=C(O)CC1(CC(=O)Nc2cccc(C(F)(F)F)c2)CCCC1 | -7.96%
7 | CC1(C)CC(=O)C(C=NCCN2CCN(C(=S)Nc3cccc(Cl)c3)CC2)=C(O)C1 | -49.6%
8 | O=S(=O)(c1ccc(-c2ccccc2)cc1)N1CCCC1 | -19.2%
9 | COC(=O)N(NC(=O)C(O)(C(C)C)C(C)C)c1ccccc1 | -9.27%
10 | CC(C)n1c(=O)[nH]c2cc(C(=O)Nc3ccccc3)ccc21 | -10.9%
11 | O=[N+]([O-])c1ccc(N/N=C/c2ccccc2)cc1 | -8.01%
12 | COc1ccc(CN2CCn3ncc(C(=O)Nc4ccc(Cl)cc4Cl)c3C2=O)cc1 | 32%
13 | NCC(=O)c1cccc2ccc[n+]([O-])c12 | -13.8%
14 | CN(c1ccccc1)S(=O)(=O)c1ccc(Cl)c(C(=O)OCC(=O)NCc2ccco2)c1 | -33.3%
15 | CC1CN(S(=O)(=O)c2ccccc2)C(C)CN1S(=O)(=O)c1ccccc1 (stereo not drawn) | -4.73%
16 | COc1ccc2[nH]c3c(=O)n(Cc4ccco4)cnc3c2c1 | 72.9% (active)
17 | CC1(C)OC(=O)N2CCc3ccccc3C21C (stereo not drawn) | 6.73%
18 | Cc1ccc(-c2nc3ccccc3[nH]c2=O)cc1 | -0.25%
19 | C#CCOCCOCCOCCNc1nc(N2CCN(C(=O)[C@H](CCC(=O)O)n3cc(C(N)CO)nn3)CC2)nc(N2CCN(C(=O)[C@H](Cc3ccc(O)cc3)n3cc(C(N)[C@H](C)CC)nn3)CC2)n1 (stereo partly drawn) | 62.7% (active)
20 | O=C(NCCc1ccccn1)c1cccnc1Oc1ccc(Cl)cc1 | -2.11%
21 | NS(=O)(=O)c1cccc(NC(=O)COC(=O)/C=C/c2ccco2)c1 | -10.4%
22 | Cn1c2ccccc2c2cc(/C=C(\NC(=O)c3ccccc3)C(=O)NCC(=O)O)ccc21 | -1.08%
23 | O=C(NC1CC1)c1ccc2c(c1)NC(=O)c1ccccc1S2 | -30.3%
24 | COc1ccc2nc(NC(=O)c3ccc(Br)s3)sc2c1 | 4.41%

Row | Compound | inhibition
25 | CC(Sc1nc(-c2ccccc2)cc(C(F)(F)F)n1)C(=O)Nc1ccc2c(c1)OCO2 (stereo not drawn) | -32.5%
26 | CCOc1cc(C(=O)OCC(=O)Nc2cccc(C)c2)ccc1OCC(=O)N1CCOCC1 | -54%
27 | Cn1c(CSCC(=O)Nc2ccccc2)nnc1SCc1ccccc1 | 1.29%
28 | CCc1ccccc1NC(=O)CSc1nnc(-c2ccncc2)o1 | -14.6%
29 | O=C(Cn1nnc(-c2ccccc2)n1)NCc1ccccc1 | -1.82%
30 | CC(C)c1ccc2c(c1)c(SC(C)(C)C)c(CC(C)(C)C(=O)O)n2Cc1ccc(Cl)cc1 | 83.2% (active)
31 | O=C(NC1CC1)C1=C[C@H](c2c[nH]c3ccccc23)C[C@H](OCc2ccc(CO)cc2)O1 | -70.3%
32 | CC/S(CC1CC1(Cl)Cl)=N\S(=O)(=O)c1ccc(C)cc1 (stereo not drawn) | -4.99%
33 | C#CCOCCOCCOCCNc1nc(N2CCN(C(=O)C(Cc3ccc(O)cc3)n3cc(C(N)CC(C)C)nn3)CC2)nc(N2CCN(C(=O)C(Cc3ccc(O)cc3)n3cc(C(N)C(C)CC)nn3)CC2)n1 (stereo not drawn) | -1.6%
34 | CCc1ccnc(NS(=O)(=O)c2ccc3c(c2)OCCO3)c1 | -5.34%
35 | COc1c(C=O)c(CCN(C)C(=O)c2ccc(F)cc2)cc2c1OCO2 | 0.65%
36 | COc1ccc(/C=C/CN2CCN(Cc3ccc(C)cc3)C(CCO)C2)cc1 (stereo not drawn) | -9.23%
37 | Fc1ccc(NC(=S)N2CCc3[nH]c4ccccc4c3C2)cc1 | -6.12%
38 | Cc1nccc(-c2ccc(-n3c(C)ccc3C)cc2)n1 | 6.3%
39 | Cc1ccccc1-c1nnc(SCC(=O)NCc2ccc3c(c2)OCO3)n1C | -9.98%
40 | Cc1ccc(S/C(=N\S(=O)(=O)c2ccc(Cl)cc2)c2ccccc2)cc1 | 61.7% (active)
41 | Cc1ccc2nc(-c3cccc(Br)c3)cc(C(=O)Nn3cnnc3)c2c1 | -15.1%
42 | CCOC(=O)N1CCN(C(=O)c2ccc(S(=O)(=O)c3ccc(C)cc3)c(NC(C)=O)c2)CC1 | -11.4%
43 | CS(=O)(=O)c1ccc2nc(NC(=O)C3CCCCC3)sc2c1 | -11%
44 | CCn1cc(C(=O)NCc2ccc3c(c2)OCO3)c2cc(OC)c(OC)cc2c1=O | 38.8%
45 | COC(=O)CN1C(C)=Nc2ccc(Br)cc2C1c1ccccc1 (stereo not drawn) | 67.2% (active)
46 | COC(=O)c1cc(=O)n(-c2c(Cl)cc(C(F)(F)F)cc2Cl)[nH]1 | -6.09%
47 | NC1=NC[C@@H](Cc2ccc(O)cc2)N1CC1CCCCC1 | -44.1%
48 | Cc1ccc(C(=O)OC2=CC(=O)CC(C)(C)C2)cc1 | 89.4% (active)

Row | Compound | inhibition
49 | CCN1C(=O)/C(=c2\s/c(=C3\Sc4ccccc4N3C)c(=O)n2C)N(C)C1=S | 79.2% (active)
50 | O=S(=O)(c1ccccc1)N(CC(O)CN1CCCCC1)c1ccccc1 (stereo not drawn) | -28.8%
51 | CNS(=O)(=O)c1ccc(N2CCCC2=O)c([N+](=O)[O-])c1 | -4.05%
52 | Nc1nnn(CC(=O)N/N=C/c2ccccc2)n1 | -50.3%
53 | CCOC(=O)c1cnc2[nH]c3ccccc3n2c1=O | 10.7%
54 | Cc1nn(C)c(C)c1Sc1ccccc1N | -33.5%
55 | COc1ccc(OC)c(Nc2nc3ccccc3n3cnnc23)c1 | -7.62%
56 | Cc1ccc(NC(=O)c2nc[nH]c2C(=O)N[C@@H](CCCCNC(=O)OC(C)(C)C)C(=O)OC(C)(C)C)cc1 | -46.2%
57 | O=C(COC(=O)c1cccc(Br)c1)Nc1cccc2c1C(=O)c1ccccc1C2=O | 8.65%
58 | COc1ccc(N2CCN(C(=O)COc3ccc4c(C)cc(=O)oc4c3)CC2)cc1 | -16.1%
59 | COc1ccc(C(=O)COC(=O)COc2ccc(C)c(C)c2)cc1 | 11.1%
60 | O=C(CN1CCCCCC1)NCCN1C(=O)S/C(=C\c2ccccc2Cl)C1=O | -7.27%
61 | CNC(=S)N1CCN(c2ccccn2)CC1 | -63.9%
62 | O=C(OCc1nc2ccccc2[nH]1)C1CCCCC1 | -17.4%
63 | COC(=O)CN1C(=O)C(O)=C(C(C)=O)C1c1ccc([N+](=O)[O-])cc1 (stereo not drawn) | -31.9%
64 | Cc1ccc(-c2csc3nnc(SCC(=O)NCc4ccco4)n23)cc1 | -17.3%
65 | CCOC(=O)N/N=C1\CC(C)S(=O)(=O)c2ccc(Cl)cc21 (stereo not drawn) | -6.47%
66 | Cc1c(/C=N/N2C(=O)C3C4C=CC(C4)C3C2=O)c2ccccc2n1C (stereo not drawn) | 59.1% (active)
67 | c1ccc2sc(NN=C3CCCC3)nc2c1 | -7.33%
68 | CC(=O)NC(CC(=O)O)c1ccc(F)cc1 (stereo not drawn) | -2.56%
69 | Cc1nn(-c2ccccc2)c2c1C(c1cccc([N+](=O)[O-])c1)N(c1ccccc1)C(=O)N2 (stereo not drawn) | -12.3%
70 | COCCN(CCOC)c1nc(N)c2c(N)nc3c(c2c1C#N)CC(=O)N3Cc1ccc(Cl)cc1 | 54.2% (active)
71 | COc1ccc(CN2CCCC(C(=O)c3ccc(Cl)cc3)C2)cc1Cn1cncn1 (stereo not drawn) | -25.6%
72 | O=C(CCCl)Nc1ccc(S(=O)(=O)NCc2ccco2)cc1 | -69.5%

Row | Compound | inhibition
73 | Cc1cc(N2CCN(c3ccccc3)CC2)nc(N2CCOCC2)n1 | -98.4%
74 | COc1ccccc1C(=O)Nc1ccc(OCc2nnc3c4ccccc4c(C)nn23)cc1 | 59.8% (active)
75 | NC1=NC(=O)S/C1=C\c1ccc(O)cc1 | -45.3%
76 | COc1ccc(Nc2ncnc3sc(-c4ccccc4)cc23)c(OC)c1 | -15%
77 | Cc1ccc(NNC(=O)C2CCC2)cc1C | -13%
78 | Oc1c(Cl)cc(Cl)c(Cl)c1Cc1c(O)c(Cl)cc(Cl)c1Cl | 100% (active)
79 | COc1ccc(C(=O)NNS(=O)(=O)c2ccc(C)cc2)cc1 | -16.3%
80 | N#CCC(=O)N/N=C/c1cn(Cc2ccc3ccccc3c2)c2ccccc12 | 25.7%
81 | CCS(=O)(=O)c1ccc2oc(SCC(=O)N3c4ccccc4CC3C)nc2c1 (stereo not drawn) | -1.51%
82 | Cc1ccc2c(c1)C1CN(C)CCC1N2C(=S)Nc1ccc(OC(F)F)cc1 (stereo not drawn) | -15.3%
83 | O=C(Nc1cccnc1)c1cc2cc(Br)ccc2oc1=O | 59.5% (active)
84 | Cc1ccc(N2CCN(C3=NC(=O)/C(=C\c4cccs4)S3)CC2)cc1 | 97.7% (active)
85 | O=C(Nc1ccc(Cl)cc1)N1CCc2[nH]c3ccccc3c2C1 | 83.8% (active)
86 | Brc1ccc(CSc2ccc(-c3ccco3)nn2)cc1 | -15.8%
87 | CS(=O)(=O)c1ccc2nc(NC(=O)CN3CCCCCC3)sc2c1 | 55.1% (active)
88 | COC(=O)CCCC1=CC2=C(c3ccccc3)C(=O)C(C)(OC(=O)C3CCCC3)C(=O)C2=CN1c1ccc(OC)cc1 (stereo not drawn) | -60.4%
89 | CN(C)c1ccc(Nc2c3c4c(cccc4n(C)c2=O)C(=O)c2ccccc2-3)cc1 | 59.4% (active)
90 | O=C(Nc1ccccc1)c1ccc2c(c1)OCO2 | 1.56%
91 | COc1ccc2[nH]c(=S)cc(C)c2c1 | -43.7%
92 | Cc1ccc(-c2nn(-c3cccc(F)c3)cc2CNCCc2ccncc2)o1 | -20.2%
93 | COc1ccc(C(=O)C2CCCN(Cc3ccc4nonc4c3)C2)c(C)c1 (stereo not drawn) | -14.3%
